Several values for one entry are separate records, joined by “and”; a condition that tells them apart may be missing. Identical values can stand only once. A structure can be active in one record and inactive in another. Activity calls are given as the source filed them. The calls were made as follows: active = hit-call score of the fitted dose curve at least 0.9, where 1 is the maximum; inactive = score below 0.9.
How the values were obtained:
Settings in all cases: mRNA level, 48 h; actives raise or lower the signal
[1] = read-out: ABC Transporter (ABCB11), ABCB11 (gene 8647); experiment: LTEA_HepaRG_ABCB11: Life Technologies and Expression Analysis (LTEA) Assay for ABC Transporter (ABCB11) using HepaRG (AID 2283463)
In short: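 ABCB11 transcript levels are read by Fluidigm TaqMan qRT-PCR after 48 h chemical treatment of human HepaRG cells. Concentrations span 100 uM downward in half-log steps with 0.5% DMSO; gain or loss is fitted against DMSO controls.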

[2] = read-out: Broad substrate specificity ATP-binding cassette transporter ABCG2 (Homo sapiens) (UniProt Q9UNQ0); experiment: LTEA_HepaRG_ABCG2: Life Technologies and Expression Analysis (LTEA) Assay for ABC Transporter (ABCG2) using HepaRG (AID 2283465)
In short: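 Read-out is ABCG2 mRNA induction or loss quantified by qRT-PCR after 48 h chemical treatment of human HepaRG cells, normalized to three housekeeping genes. Concentrations reached 100 uM top in half-log steps; fitting was bidirectional against 0.5% DMSO.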

[3] = read-out: ATP-citrate lyase (ACLY), ACLY (gene 47); experiment: LTEA_HepaRG_ACLY: Life Technologies and Expression Analysis (LTEA) Assay for ATP-citrate lyase (ACLY) using HepaRG (AID 2283466)
In short: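 HepaRG, 48 h exposure, 8-pt half-log dilutions (top 100 uM), 0.5% DMSO. Readout: ACLY mRNA, TaqMan qRT-PCR, housekeeping-normalized (ACTB/GAPDH/POLR2A). Bidirectional curve fit vs DMSO.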

[4] = read-out: Peroxisomal acyl-coenzyme A oxidase 1 (ACOX1) gene, ACOX1 (gene 51); experiment: LTEA_HepaRG_ACOX1: Life Technologies and Expression Analysis (LTEA) Assay for Peroxisomal acyl-coenzyme A oxidase 1 (ACOX1) gene using HepaRG (AID 2283467)
In short: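 Measured by qRT-PCR against three housekeeping genes: ACOX1 transcript change in human HepaRG cells after 48 h dosing. Concentrations ran up to 100 uM in half-log steps. Curves were fitted bidirectionally relative to 0.5% DMSO.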

[5] = read-out: Alkaline Phosphatase, Placental (ALPP) gene, ALPP (gene 250); experiment: LTEA_HepaRG_ALPP: Life Technologies and Expression Analysis (LTEA) Assay for Alkaline Phosphatase, Placental (ALPP) gene using HepaRG (AID 2283468)
In short: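 Differentiated human HepaRG cells were plated and cultured 48 h, then exposed in duplicate for 48 h in serum-free induction medium to eight half-log concentrations from 100 uM in 0.5% DMSO. ALPP mRNA was measured by TaqMan qRT-PCR, normalized to ACTB, GAPDH, POLR2A.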

[6] = read-out: Bcl-2 (BAD) gene, BAD (gene 572); experiment: LTEA_HepaRG_BAD: Life Technologies and Expression Analysis (LTEA) Assay for Bcl-2 (BAD) gene using HepaRG (AID 2283469)
In short: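 BAD transcript change, measured by qRT-PCR against three housekeeping genes and fitted in both directions relative to 0.5% DMSO, after 48 h chemical treatment of human HepaRG liver cells at concentrations up to 100 uM.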

[7] = read-out: Bcl-2 (BAX) gene, BAX (gene 581); experiment: LTEA_HepaRG_BAX: Life Technologies and Expression Analysis (LTEA) Assay for Bcl-2 (BAX) gene using HepaRG (AID 2283470)
In short: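 Differentiated HepaRG cells exposed 48 h in serum-free induction medium, eight half-log concentrations from 100 uM, in duplicate, 0.5% DMSO vehicle. BAX mRNA by TaqMan qRT-PCR, normalised to ACTB, GAPDH and POLR2A.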

[8] = read-out: adenosine kinase (ADK) gene, ADK (gene 132); experiment: LTEA_HepaRG_ADK: Life Technologies and Expression Analysis (LTEA) Assay for adenosine kinase (ADK) gene using HepaRG (AID 2283471)
In short: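 Following 48 h exposure of HepaRG cells in 0.5% DMSO (top concentration 100 uM, duplicate wells), ADK mRNA induction or suppression was measured by qRT-PCR, normalised to ACTB/GAPDH/POLR2A, and fitted bidirectionally relative to vehicle.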

[9] = read-out: Alpha-fetoprotein (AFP) gene, AFP (gene 174); experiment: LTEA_HepaRG_AFP: Life Technologies and Expression Analysis (LTEA) Assay for Alpha-fetoprotein (AFP) gene using HepaRG (AID 2283472)
In short: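 Differentiated human HepaRG cells exposed 48 h in serum-free induction medium, 8-point half-log series from 100 uM in 0.5% DMSO, duplicate. AFP mRNA by qRT-PCR, normalized to ACTB, GAPDH, POLR2A; bidirectional fit vs DMSO.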

BCL2L11 (gene 10018) = experiment: LTEA_HepaRG_BCL2L11: Life Technologies and Expression Analysis (LTEA) Assay for Bcl-2 (BCL2L11) gene using HepaRG (AID 2283473)
In short: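 Differentiated human HepaRG cells in serum-free induction medium were exposed in duplicate for 48 h to eight concentrations (top 100 uM, half-log steps, 0.5% DMSO). BCL2L11 mRNA was quantified by TaqMan qRT-PCR, normalized to ACTB/GAPDH/POLR2A, bidirectional fit versus DMSO.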

[10] = read-out: Apolipoprotein A-V (APOA5) gene, APOA5 (gene 116519); experiment: LTEA_HepaRG_APOA5: Life Technologies and Expression Analysis (LTEA) Assay for Apolipoprotein A-V (APOA5) gene using HepaRG (AID 2283474)
In short: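 Differentiated human HepaRG cells were exposed in duplicate for 48 h to eight half-log concentrations from 100 uM in 0.5% DMSO. APOA5 mRNA was quantified by TaqMan qRT-PCR, normalized to ACTB, GAPDH and POLR2A, and fitted bidirectionally against DMSO.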

[11] = read-out: Apoptosis regulator Bcl-2 (Homo sapiens) (UniProt P10415); experiment: LTEA_HepaRG_BCL2: Life Technologies and Expression Analysis (LTEA) Assay for Bcl-2 gene using HepaRG (AID 2283475)
In short: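 Differentiated human HepaRG cells in serum-free induction medium exposed 48 h, in duplicate, to 8-point half-log series from 100 uM in 0.5% DMSO. BCL2 mRNA by qRT-PCR (TaqMan/Fluidigm), normalized to ACTB, GAPDH, POLR2A; bidirectional fit against DMSO.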

[12] = read-out: Bcl-2 (BID) gene, BID (gene 637); experiment: LTEA_HepaRG_BID: Life Technologies and Expression Analysis (LTEA) Assay for Bcl-2 (BID) gene using HepaRG (AID 2283476)
In short: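 Gene expression by qRT-PCR in HepaRG cells after 48 h exposure, duplicate wells, eight half-log concentrations topping at 100 uM in 0.5% DMSO. Normalized to ACTB, GAPDH, POLR2A; bidirectional fitting relative to DMSO.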

Caspase-3 (Homo sapiens) = Caspase-3 (Homo sapiens) (UniProt P42574); experiment: LTEA_HepaRG_CASP3: Life Technologies and Expression Analysis (LTEA) Assay for cysteine-aspartic acid protease (CASP3) using HepaRG (AID 2283477)
Caspase-3 (Homo sapiens), sequence (P42574 whole entry, looked up): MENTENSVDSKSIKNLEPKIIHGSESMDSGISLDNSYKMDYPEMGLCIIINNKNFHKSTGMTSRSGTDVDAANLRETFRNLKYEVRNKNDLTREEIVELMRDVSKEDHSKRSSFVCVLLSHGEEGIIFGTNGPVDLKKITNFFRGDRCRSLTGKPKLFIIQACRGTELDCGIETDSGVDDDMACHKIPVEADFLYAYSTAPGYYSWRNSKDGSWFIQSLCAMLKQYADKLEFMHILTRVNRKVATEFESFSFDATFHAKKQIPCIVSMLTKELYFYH
In short: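 Differentiated human HepaRG cells in serum-free induction medium were exposed 48 h to 8-point half-log concentrations from 100 uM (0.5% DMSO vehicle). CASP3 mRNA was measured by qRT-PCR, normalised to ACTB, GAPDH and POLR2A, with bidirectional fitting against DMSO.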

[13] = read-out: Cytochrome P450 (CYP24A1), CYP24A1 (gene 1591); experiment: LTEA_HepaRG_CYP24A1: Life Technologies and Expression Analysis (LTEA) Assay for Cytochrome P450 (CYP24A1) using HepaRG (AID 2283478)
In short: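 Differentiated HepaRG cells, pre-cultured 48 h, were exposed in duplicate for 48 h in serum-free induction medium to 8 half-log concentrations (top 100 uM, 0.5% DMSO). CYP24A1 mRNA was quantified by TaqMan qRT-PCR, normalized to ACTB/GAPDH/POLR2A, fitted bidirectionally versus DMSO.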

[14] = read-out: Cytochrome P450 (CYP1A2), CYP1A2 (gene 1544); experiment: LTEA_HepaRG_CYP1A2: Life Technologies and Expression Analysis (LTEA) Assay for Cytochrome P450 (CYP1A2) using HepaRG (AID 2283479)
In short: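 Differentiated human HepaRG cells in serum-free induction medium were exposed in duplicate for 48 h to 8-point half-log concentrations up to 100 uM in 0.5% DMSO. CYP1A2 mRNA measured by qRT-PCR, normalized to ACTB, GAPDH, POLR2A; bidirectional fit vs DMSO.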

[15] = read-out: cysteine-aspartic acid protease (CASP8), CASP8 (gene 841); experiment: LTEA_HepaRG_CASP8: Life Technologies and Expression Analysis (LTEA) Assay for cysteine-aspartic acid protease (CASP8) using HepaRG (AID 2283480)
In short: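 HepaRG, 48 h exposure, duplicate wells; 8 conc, half-log from 100 uM, 0.5% DMSO. Serum-free induction medium. CASP8 mRNA by TaqMan qRT-PCR, norm. ACTB/GAPDH/POLR2A; gain/loss fitted vs DMSO.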

[16] = read-out: Cytochrome P450 (CYP2B6), CYP2B6 (gene 1555); experiment: LTEA_HepaRG_CYP2B6: Life Technologies and Expression Analysis (LTEA) Assay for Cytochrome P450 (CYP2B6) using HepaRG (AID 2283481)
In short: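 Differentiated HepaRG cells, serum-free induction medium, exposed 48 h in duplicate to 8-point half-log concentrations from 100 uM in 0.5% DMSO. CYP2B6 mRNA by qRT-PCR, normalized to ACTB, GAPDH, POLR2A; bidirectional fit versus DMSO.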

[17] = read-out: Cytochrome P450 2C19 (Homo sapiens) (UniProt P33261); experiment: LTEA_HepaRG_CYP2C19: Life Technologies and Expression Analysis (LTEA) Assay for CYP2C19 using HepaRG (AID 2283482)
In short: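 Differentiated human HepaRG cells were exposed for 48 h in serum-free induction medium to 8 concentrations (top 100 uM, half-log steps, 0.5% DMSO). CYP2C19 mRNA was measured by qRT-PCR, normalized to ACTB/GAPDH/POLR2A, and fitted bidirectionally against DMSO.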

Measured: AC50

Apoptosis regulator Bcl-2 (Homo sapiens), sequence (P10415 whole entry, looked up): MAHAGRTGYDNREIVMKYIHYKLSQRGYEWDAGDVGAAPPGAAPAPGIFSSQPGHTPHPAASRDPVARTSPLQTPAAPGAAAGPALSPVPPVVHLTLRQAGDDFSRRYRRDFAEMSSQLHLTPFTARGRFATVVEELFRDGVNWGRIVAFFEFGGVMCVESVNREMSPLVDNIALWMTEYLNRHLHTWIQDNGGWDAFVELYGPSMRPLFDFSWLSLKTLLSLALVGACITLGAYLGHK
Cytochrome P450 2C19 (Homo sapiens), sequence (P33261 whole entry, looked up): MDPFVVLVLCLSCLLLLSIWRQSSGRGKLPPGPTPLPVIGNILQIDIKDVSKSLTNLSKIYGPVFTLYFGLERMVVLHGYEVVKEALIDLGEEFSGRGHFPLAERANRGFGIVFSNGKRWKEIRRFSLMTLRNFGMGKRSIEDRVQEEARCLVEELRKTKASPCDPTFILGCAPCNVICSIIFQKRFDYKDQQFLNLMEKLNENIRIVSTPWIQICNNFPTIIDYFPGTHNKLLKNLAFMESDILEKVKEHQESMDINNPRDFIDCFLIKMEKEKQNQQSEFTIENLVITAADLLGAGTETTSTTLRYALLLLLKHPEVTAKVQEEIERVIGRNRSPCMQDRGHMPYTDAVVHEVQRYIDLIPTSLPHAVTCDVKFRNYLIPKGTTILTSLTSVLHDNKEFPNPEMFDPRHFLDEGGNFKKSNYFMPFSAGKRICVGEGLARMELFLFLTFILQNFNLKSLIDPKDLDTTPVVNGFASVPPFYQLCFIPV
Broad substrate specificity ATP-binding cassette transporter ABCG2 (Homo sapiens), sequence (Q9UNQ0 whole entry, looked up): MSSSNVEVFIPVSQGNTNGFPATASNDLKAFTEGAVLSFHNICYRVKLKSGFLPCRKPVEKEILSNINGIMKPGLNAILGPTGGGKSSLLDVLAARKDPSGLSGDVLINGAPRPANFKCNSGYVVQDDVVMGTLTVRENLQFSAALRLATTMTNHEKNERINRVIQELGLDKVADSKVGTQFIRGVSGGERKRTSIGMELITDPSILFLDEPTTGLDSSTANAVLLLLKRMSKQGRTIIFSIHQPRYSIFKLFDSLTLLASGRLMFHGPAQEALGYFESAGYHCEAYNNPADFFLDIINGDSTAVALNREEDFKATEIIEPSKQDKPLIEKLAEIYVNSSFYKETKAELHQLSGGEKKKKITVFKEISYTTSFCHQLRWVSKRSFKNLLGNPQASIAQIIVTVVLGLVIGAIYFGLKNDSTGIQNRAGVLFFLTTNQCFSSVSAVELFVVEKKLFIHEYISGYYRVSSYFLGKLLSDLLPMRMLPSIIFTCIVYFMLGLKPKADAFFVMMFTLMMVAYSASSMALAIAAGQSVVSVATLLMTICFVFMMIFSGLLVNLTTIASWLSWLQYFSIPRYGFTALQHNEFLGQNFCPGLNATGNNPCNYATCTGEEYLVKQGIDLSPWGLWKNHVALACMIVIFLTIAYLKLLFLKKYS

CCCN(CCC)c1c([N+](=O)[O-])cc(C(F)(F)F)cc1[N+](=O)[O-]
active: [14] 32.3 µM | [16] 50 µM
inactive: all other assays above

O=S(=O)(O)C(F)(F)C(F)(F)C(F)(F)C(F)(F)C(F)(F)C(F)(F)C(F)(F)C(F)(F)F
inactive: [1] | [2] | [3] | [4] | [5] | [6] | [7] | [8] | [9] | BCL2L11 (gene 10018) | [10] | Caspase-3 (Homo sapiens) | [13] | [15] | [17]
active: [1] 90.7 µM and 85.1 µM and 86.6 µM | [2] 14.4 µM and 7.01 µM | [3] 50 µM and 9.92 µM | [5] 36.6 µM and 50 µM and 48 µM | [7] 50 µM and 48 µM | [8] 12.8 µM | [9] 77.9 µM and 80.1 µM and 75.8 µM | [10] 34.1 µM | [11] 50 µM and 65.5 µM and 48 µM | Caspase-3 (Homo sapiens) 22.1 µM | [13] 0.00316 µM | [14] 84.5 µM and 10.3 µM and 48 µM | [15] 34.5 µM | [16] 88.9 µM [middle of 4 runs] | [17] 89.3 µM and 12.1 µM and 11 µM

Oc1ccc(Cl)cc1Cc1ccccc1
inactive: [2] | [3] | [4] | [5] | [6] | [7] | [8] | [9] | BCL2L11 (gene 10018) | [10] | [11] | Caspase-3 (Homo sapiens) | [13] | [14] | [15] | [16] | [17]
active: [1] 93.7 µM and 67 µM and 80 µM | [9] 82.5 µM and 90 µM | [10] 79.8 µM | [17] 83.7 µM and 50.5 µM

CCOC1Oc2ccc(OS(C)(=O)=O)cc2C1(C)C (configuration not stated)
active: [1] 73 µM | [2] 28.2 µM | [3] 82.6 µM | [4] 60.8 µM | [5] 43.6 µM | [9] 72.3 µM | [10] 77 µM | [11] 82.1 µM | [14] 73.3 µM | [16] 91.3 µM | [17] 11.7 µM
inactive: [6] | [7] | [8] | BCL2L11 (gene 10018) | Caspase-3 (Homo sapiens) | [13] | [15]

O=C(Nc1ccccc1)Nc1cnns1
active: [1] 63.6 µM | [4] 50 µM | [5] 78.6 µM | [9] 76.2 µM | [14] 68 µM | [17] 89.1 µM
inactive: all other assays above

— PubChem BioAssay (EPA / NIEHS)
